Measured values from PubChem BioAssay (NCI).
Compounds without any hit were thinned out: in the full panel of roughly 79,000, 15% have a hit. Activity calls are given as the source filed them. Rule as the data show it: active = growth inhibition above about 70%; inactive = the rest.

How the values were obtained:
[1] = NCI Yeast Anticancer Drug Screen. Data for the mec2-1 strain (AID 157); conditions: S. cerevisiae mec2-1 strain, stronger effect = higher value
Summary of the method: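 mec2-1 yeast strain, carrying an alteration in DNA damage repair or cell cycle control, was exposed to compounds; growth inhibition was measured relative to vehicle-treated controls.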

[2] = NCI Yeast Anticancer Drug Screen. Data for the sgs1 mgt1 strain (AID 161);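 also: 0% = growth of cultures given vehicle only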; conditions: S. cerevisiae sgs1 mgt1 strain, stronger effect = higher value
Summary of the method: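 Percent growth inhibition was derived by comparing compound-exposed mutant yeast with vehicle-exposed cultures. The strain carries alterations in DNA damage repair.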

[3] = NCI Yeast Anticancer Drug Screen. Data for the CLN2oe strain (AID 163);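 also: 0% = growth of vehicle-only control cultures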; conditions: S. cerevisiae CLN2oe strain, stronger effect = higher value
Summary of the method: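 Yeast cells carrying a defined cell-cycle control alteration were exposed to test compounds. Growth inhibition was scored against vehicle-treated control cultures.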

[4] = NCI Yeast Anticancer Drug Screen. Data for the cln2 rad14 strain (AID 165);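 also: 0% = growth equal to vehicle treated cultures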; conditions: S. cerevisiae cln2 rad14 strain, stronger effect = higher value
Summary of the method: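 Yeast carrying cln2 and rad14 alterations (cell cycle control and DNA damage repair) were exposed to compounds. Growth inhibition was measured against vehicle-treated controls.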

[5] = NCI Yeast Anticancer Drug Screen. Data for the bub3 strain (AID 167); conditions: S. cerevisiae bub3 mutant strain, stronger effect = higher value
Summary of the method: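 Readout: yeast growth inhibition, expressed relative to vehicle-only wells. The test organism is a mutant strain from a panel with lesions in DNA repair or checkpoint genes.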

[6] = NCI Yeast Anticancer Drug Screen. Data for the wt2 strain (AID 169);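 also: 0% = growth of vehicle-treated yeast cultures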; conditions: S. cerevisiae wt2 strain growth inhibition, stronger effect = higher value
Summary of the method: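 Yeast cells were exposed to test compounds, and growth inhibition was measured relative to vehicle-treated controls.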

[7] = NCI Yeast Anticancer Drug Screen. Data for the mlh1 strain (AID 171);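 also: 0% = growth of vehicle-treated control cultures of the same strain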; conditions: S. cerevisiae mlh1 strain growth inhibition, stronger effect = higher value
Summary of the method: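 Yeast carrying a defined genetic alteration in DNA damage repair or cell cycle control were exposed to test compounds. Growth inhibition was measured relative to vehicle-treated controls.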

[8] = NCI Yeast Anticancer Drug Screen. Data for the sgs1 strain (AID 173);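 also: 0% = growth of vehicle-only control cultures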; conditions: S. cerevisiae sgs1 mutant, stronger effect = higher value
Summary of the method: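 Yeast mutant strains carrying defined defects in DNA damage repair or cell cycle control were exposed to test compounds. Growth inhibition was scored against vehicle-treated controls.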

[9] = NCI Yeast Anticancer Drug Screen. Data for the mlh1 rad18 strain (AID 175); conditions: S. cerevisiae mlh1 rad18 strain growth inhibition, stronger effect = higher value
Summary of the method: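 Growth inhibition of the yeast strain was measured after compound exposure and expressed relative to vehicle-treated controls. The strain carries defined defects in DNA damage repair.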

[10] = NCI Yeast Anticancer Drug Screen. Data for the rad18 strain (AID 177); conditions: S. cerevisiae rad18 mutant growth inhibition, stronger effect = higher value
Summary of the method: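 Yeast carrying a defined DNA damage repair alteration were exposed to compounds. Growth inhibition was expressed relative to vehicle-treated controls.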

[11] = NCI Yeast Anticancer Drug Screen. Data for the wt1 strain (AID 149);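 also: 0% = growth of vehicle-treated wt1 cultures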; conditions: S. cerevisiae wt1 strain (SPY 50644) growth inhibition, stronger effect = higher value
Summary of the method: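 Growth inhibition read against vehicle controls after compound exposure of the wt1 yeast strain.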

[12] = NCI Yeast Anticancer Drug Screen. Data for the rad50EPP+ strain (AID 151);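 also: 0% = growth of vehicle-treated control cultures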; conditions: S. cerevisiae rad50 mutant strain, stronger effect = higher value
Summary of the method: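 Yeast strain carrying rad50 alteration (rad50EPP+) exposed to compounds; growth inhibition measured relative to vehicle-treated controls.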

[13] = NCI Yeast Anticancer Drug Screen. Data for the mgt1 strain (AID 153); conditions: S. cerevisiae mgt1 mutant growth inhibition, stronger effect = higher value
Summary of the method: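 Yeast mgt1 strain (DNA repair/cell-cycle alteration panel) exposed to compounds; growth inhibition measured relative to vehicle-treated controls.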

[14] = NCI Yeast Anticancer Drug Screen. Data for the rad50 strain (AID 155);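 also: 0% = growth of vehicle-only cultures of the same strain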; conditions: S. cerevisiae rad50 strain growth inhibition, stronger effect = higher value
Summary of the method: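 Readout: growth inhibition relative to vehicle-treated cultures. Compound exposure was carried out in a genetically defined yeast strain deficient in DNA damage repair.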

[15] = NCI Yeast Anticancer Drug Screen. Data for the rad14 strain (AID 159);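 also: 0% = growth of vehicle-treated control cultures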; conditions: S. cerevisiae rad14 strain growth inhibition, stronger effect = higher value
Summary of the method: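 Growth inhibition vs vehicle controls; genetically altered yeast strain (DNA damage repair defect) treated with test compounds.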

[16] = at 5.0 µM (retest, dose inferred, filed as 0.5)
[17] = at 50.0 µM (retest, dose inferred, filed as 5.0)

Measured: growth inhibition

CCCCOC(=O)Nc1ccc(C)c(NC(=O)OCCCC)c1
active: [2]; [17] 82% | [2]; at 50.0 µM 88.6% | [4]; [17] 79% | [4]; at 50.0 µM 91.9% | [5]; [17] 72% | [5]; at 50.0 µM 94.5% | [8]; at 100.0 µM 72% | [9]; [17] 84% | [9]; at 50.0 µM 94.5%
inactive: [1]; at 100.0 µM 22% | [2]; [16] 1% | [3]; at 1.2 µM -11% | [3]; at 3.7 µM -19% | [3]; at 11.0 µM 11% | [3]; at 33.0 µM 31% | [3]; at 100.0 µM 38% | [4]; [16] -4% | [5]; at 1.2 µM -8% | [5]; at 3.7 µM -9% | [5]; [16] -2% | [5]; at 11.0 µM -8% | [5]; at 33.0 µM 3% | [5]; at 100.0 µM 8% | [6]; at 1.2 µM -4% | [6]; at 3.7 µM -4% | [6]; at 11.0 µM 6% | [6]; at 33.0 µM 52% | [6]; at 100.0 µM 29% | [7]; at 1.2 µM -8% | [7]; at 3.7 µM -6% | [7]; at 11.0 µM 1% | [7]; at 33.0 µM 17% | [7]; at 100.0 µM 36% | [8]; at 1.2 µM -4% | [8]; at 3.7 µM -5% | [8]; at 11.0 µM 8% | [8]; at 33.0 µM 47% | [9]; [16] -1% | [10]; at 1.2 µM -5% | [10]; at 3.7 µM -8% | [10]; at 11.0 µM 12% | [10]; at 33.0 µM 31% | [10]; at 100.0 µM 50%

O=c1nc2n(Cc3ccccc3)c3ccccc3nc-2c(=O)[nH]1
inactive: [11]; at 1.2 µM -1% | [11]; at 3.7 µM 4% | [11]; at 11.0 µM 2% | [11]; at 33.0 µM 2% | [11]; at 100.0 µM 3% | [12]; at 1.2 µM 7% | [12]; at 3.7 µM 30% | [13]; at 1.2 µM -5% | [13]; at 3.7 µM 5% | [14]; at 1.2 µM -2% | [14]; at 3.7 µM -1% | [14]; [16] -15% | [14]; at 11.0 µM 2% | [14]; at 33.0 µM -1% | [14]; [17] 13% | [14]; at 50.0 µM 26.1% | [14]; at 100.0 µM 1% | [1]; at 1.2 µM -2% | [1]; at 3.7 µM 3% | [1]; [16] -2% | [1]; at 11.0 µM 5% | [1]; at 33.0 µM 6% | [1]; [17] -5% | [1]; at 50.0 µM 37.9% | [1]; at 100.0 µM 12% | [15]; at 1.2 µM 0% | [15]; at 3.7 µM 3% | [15]; at 11.0 µM 5% | [15]; at 33.0 µM 1% | [15]; at 100.0 µM 1% | [2]; [16] 39% | [3]; at 1.2 µM -12% | [3]; at 3.7 µM -7% | [3]; at 11.0 µM 3% | [3]; at 33.0 µM 5% | [3]; at 100.0 µM 0% | [4]; [16] 6% | [4]; [17] 22% | [4]; at 50.0 µM 28.2% | [5]; at 1.2 µM -3% | [5]; at 3.7 µM -6% | [5]; [16] 19% | [5]; at 11.0 µM -3% | [5]; at 33.0 µM -6% | [5]; [17] 1% | [5]; at 50.0 µM 11.4% | [5]; at 100.0 µM -8% | [6]; at 1.2 µM -2% | [6]; at 3.7 µM 3% | [6]; at 11.0 µM 67% | [7]; at 1.2 µM -3% | [7]; at 3.7 µM 3% | [7]; at 11.0 µM 65% | [8]; at 1.2 µM -2% | [8]; at 3.7 µM 11% | [9]; [16] 37% | [9]; [17] 39% | [9]; at 50.0 µM 26.6% | [10]; at 1.2 µM 0% | [10]; at 3.7 µM 1% | [10]; at 11.0 µM 4% | [10]; at 33.0 µM 9% | [10]; at 100.0 µM 9%
active: [12]; at 11.0 µM 74% | [12]; at 33.0 µM 92% | [12]; at 100.0 µM 97% | [13]; at 11.0 µM 74% | [13]; at 33.0 µM 94% | [13]; at 100.0 µM 96% | [2]; [17] 96% | [2]; at 50.0 µM 97.2% | [6]; at 33.0 µM 93% | [6]; at 100.0 µM 96% | [7]; at 33.0 µM 93% | [7]; at 100.0 µM 97% | [8]; at 11.0 µM 74% | [8]; at 33.0 µM 94% | [8]; at 100.0 µM 97%
